From PubChem BioAssay AID1159580 (chemical genetic matrix, 2015)
Among all 5,500 compounds or so, about 2,000 (36%) were called active. Another 18% or so got no clear call; they are omitted. Cut-off read from the data, not from the text of the source: active = normalized growth mostly below about 0.91 (no sharp cut-off); inconclusive = no clear call, values can overlap the other calls; inactive = mostly above about 0.92. This is one part of the list.

Assay: chemical genetic growth profiling, strain panel (AID 1159580);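 note: tested at 20 µM; growth read once vehicle control cultures reached saturation at 30 °C; 1 = growth at the plate median or of vehicle wells; lower values mean less growth of the strain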
Details: S. cerevisiae deletion strains, growth OD
[1] = locus YAL040C, strain CLN3, stronger effect = lower value
[2] = locus YDR363W, strain ESC2, stronger effect = lower value
[3] = locus YER002W, strain NOP16, stronger effect = lower value
[4] = locus YNL175C, strain NOP13, stronger effect = lower value
[5] = locus YNL197C, strain WHI3, stronger effect = lower value
[6] = locus YNL224C, strain SQS1, stronger effect = lower value
[7] = locus YOR083W, strain WHI5 (second series), stronger effect = lower value
[8] = locus YAL013W, strain DEP1, stronger effect = lower value
[9] = locus YCL061C, strain MRC1 (second series), stronger effect = lower value
[10] = locus YMR263W, strain SAP30, stronger effect = lower value
[11] = locus YPL055C, strain LGE1, stronger effect = lower value

Measured: normalized growth

NC(C(=O)N[C@@H]1C(=O)N2C(C(=O)O)=C(Cl)CS[C@H]12)c1ccccc1 (some centres undefined)
inactive: [1] 0.986 | [2] 1.03 | [3] 1 | locus YMR307W, strain GAS1, stronger effect = lower value 0.998 | [4] 1.01 | [5] 0.99 | [6] 1.01 | locus YNL322C, strain KRE1, stronger effect = lower value 1 | [7] 0.992

c1ccc2nc(C3=NCCN3)ccc2c1
inactive: [8] 0.99 | [1] 1.04 | [9] 0.986 | [3] 0.993 | locus YGR229C, strain SMI1, stronger effect = lower value 0.955 | [10] 0.982 | [4] 0.995 | [5] 0.996 | [6] 0.993 | [7] 1 | [11] 1.01 | locus YPL241C, strain CIN2, stronger effect = lower value 0.987

NC(=O)CN1CC(O)CC1=O (centres undefined)
inactive: [8] 1 | [1] 1 | [9] 1 | [2] 0.995 | [3] 1.01 | locus YGR078C, strain PAC10, stronger effect = lower value 1.02 | locus YJR075W, strain HOC1, stronger effect = lower value 1.01 | [10] 1 | [4] 1.01 | [5] 1.01 | [6] 1 | [7] 1 | [11] 1.01
